According to PubChem BioAssay (Tox21):
Values joined by “and” are separate entries in the source; they are usually repeats but may differ in a detail not shown here. Identical values can stand only once. Results filed as inconclusive are left out. A call without a number means that no potency is given here. Some structures have more than one record in an assay (separate samples or runs), and their calls can disagree. Active and inactive are the calls of the source. Calls come from the whole dose curve; as a rule, active = well fitted cell-killing curve with a large enough effect in the repeat runs; inconclusive = weak or mixed curves, or effect the other way; inactive = no such curve, though single readings can be large or run the other way.

Test: qHTS assay to identify small molecule agonists of the RXR signaling pathway - cell viability counter screen (AID 1159529); note: nearly all actives have a fitted effect of over 50% in size
Settings: RXR-alpha-bla HEK293T viability, CellTiter-Glo, 16 h; series mostly up to 76.8 µM
From the text: National Center for Advancing Translational Sciences [NCATS]
NIH Chemical Genomics Center [NCGC]
U.S. Environmental Protection Agency [EPA]
National Institutes of Environmental Health Sciences [NIEHS]
National Toxicology Program [NTP]
U.S. Food and Drug Administration [FDA]
The Retinoid X receptor (RXR), a nuclear hormone receptor expressed in liver, spleen, placenta, epidermis, central nervous system. These receptors are able to form homo and heterodimers with other nuclear receptors and due to this heterodimerizing ability, RXR functions as master regulators producing diverse physiological effects. Three subtypes of RXR exist; alpha, beta and gamma. Retinoid X receptor alpha (RXR-alpha) has potential roles in metabolic signaling pathways, skin alopecia, dermal cysts, cardiac development, insulin sensitization etc. Therefore screening environmental chemicals on RXR-alpha signaling can be used for the studies focused on such therapeutic applications. For quantification of RXR-alpha ligands signaling, GeneBLAzer RXR alpha-UAS-bla HEK 293T (Life Technologies, Carlsbad, CA) cells containing a beta-lactamase reporter-gene under control of Retinoid X receptor-alpha response element were used to screen Tox21 10K library. The cytotoxicity of the Tox21 compound library against the RXR-alpha HEK 293T cell line was tested in parallel by measuring cell viability using CellTiter-Glo assay (Promega Corporation, Madison, WI) in the same wells.
Tox21 Assay Protocol Summary:
RXR-alpha HEK 293T cells were dispensed at 2,000 cells/6 uL of assay medium containing 2% charcoal-stripped FBS using a Multidrop Combi (ThermoFisher Scientific, Waltham, MA) dispenser. The assay was performed in black wall/clear-bottom 1536-well plates (Greiner Bio-One North America Inc. Monroe, NC). Tetraoctyl ammonium bromide was used as a positive control in the cytotoxicity screen. After the assay plates were incubated at 37 C and 5% CO2 for 5 hr, 23 nL of compounds dissolved in DMSO, positive control or DMSO only were transferred to the assay plate by a Pintool station (Kalypsys, San Diego, CA). The assay plates were incubated at 37 C and 5% CO2 for 16 hr. One uL of LiveBLAzer B/G FRET substrate (Life Technologies) was added using a Flying Reagent Dispenser (FRD) (Aurora Discovery, San Diego, CA) and the plates were incubated at room temperature for 2 hr. Fluorescence intensity (405 nm excitation, 460/530 nm emission) was measured using an Envision plate reader (PerkinElmer, Shelton, CT). For cytotoxicity, 4 uL/well of CellTiter-Glo reagent was added into the assay plates using an FRD. After 30 min incubation at room temperature, the luminescence intensity was measured using a ViewLux plate reader (PerkinElmer).
Potency is the fitted concentration of half-maximal effect.

Compound | Potency
CCCCNC(=O)NS(=O)(=O)c1ccc(C)cc1 | inactive
Nc1c2c(nc3ccccc13)CCCC2 | inactive
C1=CC2C3C=CC(C3)C2C1 (stereo not given) | inactive
O=C1OC2(c3ccccc31)c1cc(Br)c(O)c(Br)c1Oc1c2cc(Br)c(O)c1Br | inactive
Cc1ncc([N+](=O)[O-])n1CCO | inactive
CCN(CC)C(=O)c1cccc(C)c1 | inactive
C=CCc1ccc(O)c(OC)c1 | inactive
C[C@](N)(Cc1ccc(O)c(O)c1)C(=O)O | inactive
CCCc1cc(=O)[nH]c(=S)[nH]1 | inactive
CCCCC(CC)C(=O)O (stereo not given) | inactive
NC(=O)c1cccnc1 | inactive
COc1ccc2c(c1)c(CC(=O)O)c(C)n2C(=O)c1ccc(Cl)cc1 | inactive
O=C1NC(=O)C(c2ccccc2)(c2ccccc2)N1 | inactive
CN1CCc2cccc3c2[C@H]1Cc1ccc(O)c(O)c1-3 | 18.3 µM (active)
CC(C)C(=O)Nc1ccc([N+](=O)[O-])c(C(F)(F)F)c1 | inactive
CC/C(=C(\c1ccccc1)c1ccc(OCCN(C)C)cc1)c1ccccc1 | 15.5 µM (active) [middle of 5 runs]
CNNCc1ccc(C(=O)NC(C)C)cc1 | inactive
Nc1ccc(O)c([N+](=O)[O-])c1 | inactive
CC(=O)C(=O)O | inactive
CCOC(N)=O | inactive

Compound | Potency
CCN(Cc1c(F)cccc1Cl)c1c([N+](=O)[O-])cc(C(F)(F)F)cc1[N+](=O)[O-] | 9.77 µM (active)
CC(C)NCC(O)c1ccc(O)c(O)c1 (stereo not given) | inactive
Cn1c(=O)c2c(ncn2C)n(C)c1=O | inactive
O=C1c2c(O)cccc2Cc2cccc(O)c21 | inactive
COc1cccc(O)c1O | inactive
F[B-](F)(F)F | inactive
O=c1[nH]cc(F)c(=O)[nH]1 | 45.3 µM (active) and inactive
CC(O)(P(=O)(O)O)P(=O)(O)O | inactive
CC(=O)CC(c1ccccc1)c1c(O)c2ccccc2oc1=O (stereo not given) | inactive
O=c1[nH]cnc2c1ncn2[C@H]1CC[C@@H](CO)O1 | inactive
Cc1ccc(S(=O)(=O)O)cc1 | inactive
OC[C@H]1O[C@H](O[C@]2(CCl)O[C@H](CCl)[C@@H](O)[C@@H]2O)[C@H](O)[C@@H](O)[C@H]1Cl | inactive
CN(C)C(=O)Nc1ccc(Cl)c(Cl)c1 | inactive
CCCCCCCCCCCCCCCC[N+](C)(C)Cc1ccccc1 | 17.9 µM (active) and 14 µM (active) and 4.25 µM (active)
C1CCC(C(CC2CCCCN2)C2CCCCC2)CC1 (stereo not given) | 23.9 µM (active)
CN1[C@@H]2CC(OC(=O)[C@H](CO)c3ccccc3)C[C@H]1[C@@H]1O[C@@H]12 (stereo not given in full) | inactive
Cc1cn([C@H]2C=C[C@@H](CO)O2)c(=O)[nH]c1=O | inactive
C=C(C)C(=O)OCC(C)O (stereo not given) | inactive
Nc1ccc(S(N)(=O)=O)cc1 | inactive
CS(=O)(=O)OCCCCOS(C)(=O)=O | inactive
